The source of these data is PubChem BioAssay (NCI).

Each structure is given as a SMILES string. About 83,000 compounds went through this panel and 20% of them were active in at least one assay; those are over-represented in the sample as a whole.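 Interpretation: 100, growth as untreated; towards 0, rising growth inhibition; 0, no net growth; 0 to -100, cell death. Compounds scoring below 10 were considered active.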 The source made the active and inactive calls.

The test system of this assay is HL-60(TB) leukemia. In words: NCI-60 one-dose screen, 48 h (100 = growth as untreated, 0 = no growth, -100 = all killed). The note with it: 10 µM unless noted.
Regarding `CCOC(=O)/C(F)=C/C1CC1CCc1ccc(OCC)cc1` (centres undefined), the growth was 101% (inactive).

For `CN(C)CCCNC(=O)c1cc(NC(=O)c2cc(NC(=O)c3ccc(/C=C/c4ccccc4)cc3)cn2C)cn1C`, the growth was -37.7% (active). Consider `COc1cc2c3c(n(CCCN4CCC[C@@H]4CO)c(=O)c2cc1OC)-c1cc2c(cc1C3=O)OCO2`, for which the growth is -15.4% (active). Take `Cc1ccc(S(=O)(=O)N2CCN(S(=O)(=O)c3oc(-c4ccccc4)nc3C#N)CC2)cc1`: the growth is 69.4% (inactive). For `Nc1nc(-c2ccccc2)c(N=Nc2ccc([N+](=O)[O-])cc2Cl)s1`, the growth was 98.1% (inactive). As to `CC1CCCCN1CCCNC(=O)N/C(N)=N/c1nc2ccccc2s1` (centres undefined), the growth is 19.5% (inactive). Consider `CN1C(=O)N(C)C2SC(N/N=C/c3ccccc3)=NC21` (centres undefined), for which the growth was 8.73% (active). Regarding `Cc1ccc(C(=O)C(c2c[nH]c3ccccc23)c2c[nH]c3ccccc23)cc1`, the growth was 17.2% (inactive). With `CC1=C(c2cc(-c3ccc(Cl)cc3)c(C#N)c(N)n2)C(c2ccccc2)NC(=S)N1` (centres undefined) the figure was 5.3% (active); with `O=C(NN1C(=O)/C(=C/C=C/c2ccc([N+](=O)[O-])o2)SC1=S)c1ccncc1`, -30.4% (active). On to `O=C1N/C(=N\c2nccs2)S/C1=C\c1ccc([N+](=O)[O-])cc1`, for which the growth was 5.47% (active). Consider `Cc1ccc(-c2cc(C(=O)N=Nc3c(O)[nH]c4ccc(F)cc34)c3ccccc3n2)cc1`, for which the growth was 88.4% (inactive). With `CCCCCCCCc1ccc(C(=O)Nc2cccc(P(=O)(O)O)c2)cc1`, the growth was 101% (inactive).

For the compound `COc1ccc2c(c1)N=c1c-2cc2c(O)[nH]c(=S)n2c1=O`, the growth is -13.3% (active).
